According to ChEMBL document CHEMBL3988442, “University of Dundee, Small-Polar-MMV Screening Library” (2021):
Among all 48,000 compounds or so, about 13,000 (27%) showed an effect of 50% or more. This is one part of the list.

What follows are compounds tested on Wolbachia pipientis (assay: Anti-Wolbachia Cell-Based Screen). Details: 5 µM.
Format: functional
Design: scale not given: in the data most compounds retested in dose-response had high values

| Structure (SMILES) | Percent Effect [%] |
| --- | --- |
| Cc1c(C(C)NC2CSCCSC2)cnn1-c1ccc(F)cc1F (centres undefined) | -0.1798 |
| Cc1cc2nc(CO[C@H]3CN(C)C[C@H]3F)[nH]c2cc1C | -14.61 |
| COc1ccc(COCC(O)CNC(=O)c2cnc(C)cn2)cc1 (centres undefined) | 4.456 |
| COc1cccc(CC(=O)N2CC[C@@H]3[C@H](CC2)N(C)CCS3(=O)=O)c1.O=C(O)C(F)(F)F | 107.9 |
| Cc1ccc(NC(=O)CNC(C)CN2CCCCC2)c(F)c1 (centres undefined) | 7.732 |
| Cc1cc(NCCSc2nccn2C)n2ncnc2n1 | 81.57 |
| CC(NC(=O)c1cccs1)C(=O)NCc1ccccc1CN1CCCC1 (centres undefined) | 1.8 |
| Cc1cnc(C)c(N2CCC(c3nnc(CN(C)C)n3C3CC3)CC2)n1 | 5.849 |
| Cc1cccc(N2CCC(NCc3cnc(C4CCC4)s3)CC2)n1 | 7.912 |
| CC(C)n1nc(CN2CCCC2=O)c2c1CN(C(=O)c1ccc[nH]1)C2 | 104.5 |
| Cc1cc(C)n(C2CN(CCC(=O)NCCc3ccccc3)C2)n1 | 114.1 |
| CN(Cc1cccc(C#N)c1)S(=O)(=O)N1CCOCC1 | 12.93 |
| C[C@@H]1CN(C(=O)c2nc3sccn3c2-c2ncc[nH]2)C[C@H](C)O1 | 88.09 |
| CN1CCN(Cc2cnc3n2CCN(C(=O)c2ccccn2)C3)CC1 | -0.6061 |
| COc1cccn(CC(=O)N(C)Cc2ccoc2)c1=O | -6.863 |
| CC(=O)N1CCC(c2nccnc2-c2ccc(C(=O)O)cc2)CC1 | 96 |
| Cc1ccc(N2CCN(C(=O)COc3ncccn3)CC2)nn1 | -4.899 |
| CCC(C)NC(=O)N1CCCn2cnc(CO)c2C1 (centres undefined) | -12.35 |
| CCC(=O)Nc1cccc(OCC(=O)N(C)Cc2nc(C)c[nH]2)c1 | -12.77 |
| OC1CCN(c2nc(-c3ccccc3)no2)CC1 | -0.7688 |
| COCCN(CCOC)c1ncccc1I | 19.77 |
| COC(=O)c1ccc(N2CCN(C(=O)CCCc3cn[nH]c3)CC2)cc1 | -14.7 |
| CC(C)N1CCC(Cc2cc(-c3cc(F)ccc3C(=O)O)ncn2)C1 (centres undefined) | 139.5 |
| CCN1CCc2[nH]nc(C(=O)N3CCCC3C)c2C1.O=C(O)C(F)(F)F (centres undefined) | -0.9609 |
| CC(=O)Nc1ccc2nn(C(C)C)cc2c1 | 3.305 |
| c1cc(CN2CCCC(c3noc(C4CC4)n3)C2)no1 (centres undefined) | 4.824 |

| Structure (SMILES) | Percent Effect [%] |
| --- | --- |
| COc1nn(C)c2c1CCCN(C(=O)c1cnccn1)C2 | 102.6 |
| CC(C)COCCCNC(=O)NC(C)c1ccc(-n2cncn2)cc1 (centres undefined) | -8.242 |
| Cc1ccc2c(c1)C1(CCNCC1)CC2N1CCOCC1 (centres undefined) | 0.9204 |
| CS(=O)(=O)c1nnc(NC(=O)CCc2cccs2)[nH]1 | 5.426 |
| CC(C)C(O)CNC(=O)Nc1ccc(F)c(Cl)c1 (centres undefined) | 4.966 |
| c1cc(CCN2CCCC2CN2CCCC2)ccn1 (centres undefined) | 17.12 |
| COc1ccc(C2CCCCCN2Cc2nnc(C)o2)cc1 (centres undefined) | -42.58 |
| COc1cc(N2CC[C@H]3O[C@@H](C(=O)NC4CCCC4)CC[C@H]32)ncn1.O=C(O)C(F)(F)F | 90.73 |
| Cc1nc(C2CCNCC2)cc(N2CCOc3ccccc3C2)n1 | -3.992 |
| CC(O)CCN(C)S(=O)(=O)Cc1ccc(Cl)c(Cl)c1 (centres undefined) | 3.883 |
| O=C(O)CNc1cc(-c2nccnc2N2CCCC2)c2cc[nH]c2n1 | 94.3 |
| CCC[C@@H]1CN(C(=O)c2c(F)ccc(OC)c2F)C[C@H]1C(=O)O | -8.772 |
| CCOCc1cncc2c1CCN(C(=O)c1cccc(C#N)c1)C2 | 8.725 |
| CCOc1cc(/C=C/c2ncc(C(=O)O)s2)ccc1O | 7.127 |
| COc1ccc(-n2ncc(C(C)NC3CCOCC3)c2C)cc1 (centres undefined) | -6.318 |
| CCN(C)S(=O)(=O)N(CC)Cc1ccc2c(c1)OCO2 | 0.6799 |
| CCNC(=O)C1CCCN(C(=O)Nc2ccc3c(c2)CCCN3C)C1 (centres undefined) | -0.07324 |
| CCC(CO)N(Cc1ccc(F)cc1)Cc1c(C)nn(C)c1Cl (centres undefined) | 108.6 |
| CC(C)C(=O)Nc1cccc(CNC(=O)CSCc2ccccn2)c1 | 119.7 |
| CN(CCCOc1ccccc1)C(=O)c1csc(-c2nnc[nH]2)n1 | 111.9 |
| CCSc1ccc(C(=O)N2CCC3(CC2)[C@H](O)C[C@@H]3O)s1 | 100.2 |
| CC1CN(C(=O)NCCNc2cnccn2)CCO1 (centres undefined) | 93.32 |
| COc1ccccc1NC(=O)CSC1CCc2ccccc2NC1=O (centres undefined) | 14.42 |
| Cc1cccc(CNCC2COC3(CCCCC3)O2)c1C (centres undefined) | 5.002 |
| COCCN(Cc1ccc(F)cc1Cl)C(=O)c1cccc[n+]1[O-] | -30.73 |
| CN(Cc1nnc(-c2ccco2)o1)CC1CCCN1c1cccnn1 (centres undefined) | 6.587 |

| Structure (SMILES) | Percent Effect [%] |
| --- | --- |
| Cn1cc(CN2CCC[C@]3(C(=O)O)CN(c4cnccn4)CC[C@@H]23)cn1 | -2.616 |
| O=C1CN(Cc2cnc3c(-c4ccccc4)cnn3c2)CCCN1 | -7.334 |
| CCOc1cc(C(=O)N2CCCC(c3noc(C(C)C)n3)C2)ccn1 (centres undefined) | 127.2 |
| O=c1cc(N2CCCC2)cnn1CC(F)F | 95.3 |
| CN(C)c1cc2c(nn1)CCN(C(=O)Cc1noc3ccccc13)C2 | 12.15 |
| CN(Cc1cc(Br)c2c(c1)OCO2)Cc1cscn1 | 2.814 |
| CN1CCN(c2ccc(NS(=O)(=O)c3ccc(Cl)s3)cc2C(=O)O)CC1 | 118.1 |
| CCC(C)(O)CNC(=O)Nc1ccc(C)cc1Br (centres undefined) | -22.84 |
| O=c1c2cccc(F)c2ncn1CCN1CCOCC1 | 0.8234 |
| CC(=O)N(C)CC(=O)NC1(c2ccc(Br)cc2)CC1 | -3.81 |
| Cc1cc(C)cc(Nc2nc(C)cc(=O)n2CC(=O)NC(C)C)c1 | 102.2 |
| CN(C)c1nc(N)nc(CN2CCCC2c2cccs2)n1 (centres undefined) | 99.23 |
| O=C(NCc1ccc(N2CCSCC2)cc1)NCc1cc[nH]n1 | -6.382 |
| COc1cccc2c1CCN(C(=O)NCc1nnc3ccccn13)C2 | -4.622 |
| Cc1nc(C(C)(C)NCc2ncc(C3CC3)o2)sc1C | -9.268 |
| CN(C)c1ccc(C(=O)NCc2csc(Br)c2)cn1 | 132.1 |
| CCn1ccnc1CN(C)Cc1nc(Cc2ccccc2F)no1 | -2.902 |
| O=C(c1ccc2c(c1)OCO2)N1CCCC(Nc2ccc(F)cc2)C1 (centres undefined) | -14.66 |
| O=C(O)C(F)(F)F.O=C(c1cccc(F)c1)N1CC[C@H]2[C@H]1CCN2CC1CCOCC1 | -10.34 |
| Cc1cnc(N2CCN3C[C@H](OCc4cccc(C)n4)C[C@H]3C2)nc1.O=C(O)C(F)(F)F.O=C(O)C(F)(F)F.O=C(O)C(F)(F)F | -4.424 |
| COc1ccccc1CC(=O)NS(=O)(=O)c1ccc(C#N)cc1 | 90.41 |
| O=C(CNC(=O)Nc1cccc(Cl)c1SC(F)F)NC1CC1 | -13.14 |
| O=C(COc1cccc(F)c1)N1C[C@H](CO)C[C@H](CN2CCCC2)C1 | -0.9347 |
| Cn1ncc2c1CCCC2NCc1ccc(OCc2cccnc2)cc1 (centres undefined) | 102.9 |
| O=C(c1ccon1)N1CCc2ncnc(NCc3ccccn3)c2CC1 | -13.25 |
| Cc1ccc(CN2CCC3(CCC(=O)N3CC(=O)N(C)C)CC2)s1.O=C(O)C(F)(F)F | 113.5 |

| Structure (SMILES) | Percent Effect [%] |
| --- | --- |
| O[C@@H]1CN(CC2=Cc3cc(Cl)ccc3OC2)CC[C@H]1N1CCCCCC1 | 0.906 |
| CS(=O)(=O)N1CC2(CCN(c3nccs3)CC2)c2ccccc21 | 6.686 |
| CCC(CC)c1cc(CNC(=O)N2CCCC(N(C)C)C2)on1 (centres undefined) | -19.35 |
| O=C(O)C(F)(F)F.O=C(O)C(F)(F)F.O=C(O)C(F)(F)F.O=C(c1ccncc1)N1CCN(Cc2cccnc2)c2ncccc2C1 | 105.3 |
| Cc1csc([C@H]2C[C@@H]3CCN(C(=O)c4ccnnc4)C[C@H]3O2)n1 | -2.379 |
| Cc1ccccc1C(=O)N1C[C@@H]2COC[C@]2(COCc2cccnc2)C1.O=C(O)C(F)(F)F | -1.339 |
| Cc1ccc(-c2ccnc(N(C)CC3CCCN3C)n2)c(C)n1 (centres undefined) | 123 |
| CCN(CCS(=O)(=O)CC)CC1CCCO1 (centres undefined) | 2.463 |
| COc1ccc2c(c1)OCC(CNC(=O)c1ccc(=O)n(C)c1)C2 (centres undefined) | 0.3526 |
| O=C(N[C@@H]1CC[C@@H](N2CCCC2)[C@@H]1O)c1cc2ccccc2[nH]1 | 132.3 |
| CCOC(=O)NC(CNC(=O)c1ccccn1)CC(C)C (centres undefined) | -0.8901 |
| CN(CC1CCCCO1)c1nc2c(cc1C(N)=O)CCC2 (centres undefined) | -5.698 |
| COC(=O)[C@@H]1Cc2ncn(C)c2CN1S(=O)(=O)c1ccc(OC)cc1 | 2.654 |
| CCCN1CCCC1c1nc(Cc2ccc(F)cc2)no1 (centres undefined) | -11.63 |
| O=C(c1ccoc1)N1CCc2ncc(Cn3cccn3)n2CC1 | 85.84 |
| COc1ccccc1CN1C(=O)O[C@@H]2CN(c3ccccn3)C[C@@H]21 | 2.644 |
| Cn1nnc2cc(C(=O)NS(=O)(=O)c3ccc(F)cc3)ccc21 | -8.568 |
| Cc1nnsc1CN(C)C(=O)CN1CC2(CCNCC2)OC1=O | -6.607 |
| Cc1csc(C2CCCN(C(=O)c3ccc(=O)n(C)n3)C2)n1 (centres undefined) | 3.739 |
| CC(C)(C)c1nnc(NCc2ccc(F)cc2)o1 | -7.164 |
| CCc1cnc(N2C[C@H]3C[C@H](C(=O)N(C)C)[C@@H](C2)O3)nc1 | -23.08 |
| CCCn1cnnc1CNC(=O)CC1C(=O)NCCN1CC=C(C)C (centres undefined) | 0.5151 |
| Cc1nnsc1CN1CC[C@@](O)(C2CCC2)[C@H](C)C1 | -20.69 |
| CS(=O)(=O)NCCC(=O)NCc1cccnc1-n1cnc2ccccc21 | 11.61 |
| CCC(=O)Nc1nnc(CCOc2cccc(OC)c2)s1 | 0.4737 |
| Brc1ccc(C2(NCc3noc(C4CC4)n3)CCC2)cc1 | 4.263 |
